Assay results: PubChem BioAssay AID449766 (NMMLSC, 2010)

Molecular target: Integrin alpha-4 (Homo sapiens) (UniProt P13612)
Assay: concentration series for VLA-4 modulators – cell-based, U937, HUTS-21 LIBS antibody, flow cytometry, dose response (AID 449766)
Details: U937 cells, HUTS-21 LIBS mAb binding; series mostly up to 20 µM; inhibition: at the top concentration;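 active = compound whose curve gives half-maximal concentration under 30 µM, top-dose inhibition above a set limit, tight estimate; inactive = the rest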

Sequence of Integrin alpha-4 (Homo sapiens) (P13612 whole entry, looked up): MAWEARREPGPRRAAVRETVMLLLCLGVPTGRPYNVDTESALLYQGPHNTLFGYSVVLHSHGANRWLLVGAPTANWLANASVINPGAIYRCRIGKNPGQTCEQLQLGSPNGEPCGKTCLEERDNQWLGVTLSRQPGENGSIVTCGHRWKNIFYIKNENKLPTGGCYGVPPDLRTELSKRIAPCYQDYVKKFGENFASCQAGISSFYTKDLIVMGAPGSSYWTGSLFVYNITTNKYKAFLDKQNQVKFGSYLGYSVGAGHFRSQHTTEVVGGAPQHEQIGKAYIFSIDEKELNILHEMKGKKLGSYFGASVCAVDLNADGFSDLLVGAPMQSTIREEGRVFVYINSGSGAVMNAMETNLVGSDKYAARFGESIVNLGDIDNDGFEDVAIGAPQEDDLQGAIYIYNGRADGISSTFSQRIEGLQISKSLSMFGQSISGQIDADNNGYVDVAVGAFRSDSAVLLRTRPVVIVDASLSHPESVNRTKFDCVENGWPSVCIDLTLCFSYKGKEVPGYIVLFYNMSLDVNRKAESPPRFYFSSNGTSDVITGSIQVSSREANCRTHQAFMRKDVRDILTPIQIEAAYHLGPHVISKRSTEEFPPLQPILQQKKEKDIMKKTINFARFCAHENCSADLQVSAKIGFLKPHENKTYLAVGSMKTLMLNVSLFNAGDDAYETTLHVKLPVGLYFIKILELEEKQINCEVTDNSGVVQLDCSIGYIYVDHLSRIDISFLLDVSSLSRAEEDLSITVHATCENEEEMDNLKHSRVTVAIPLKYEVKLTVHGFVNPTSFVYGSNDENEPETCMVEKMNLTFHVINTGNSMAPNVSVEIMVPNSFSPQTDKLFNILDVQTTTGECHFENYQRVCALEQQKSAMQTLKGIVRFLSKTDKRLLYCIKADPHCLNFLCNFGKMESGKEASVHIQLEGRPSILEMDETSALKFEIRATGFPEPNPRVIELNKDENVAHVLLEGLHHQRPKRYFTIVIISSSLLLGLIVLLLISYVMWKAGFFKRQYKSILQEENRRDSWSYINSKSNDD

inhibition, inactive:
COc1cccc(-c2sc3ccc(OC)cc3c2-c2ccc(OCCN3CCCC3)cc2)c1 25.2%
COCCNC(=O)/C(C#N)=C/c1ccc(C(=O)O)cc1 6.86%
COc1ccc(-c2sc3cc4c(cc3c2-c2ccc(OCCN3CCOCC3)cc2)OCO4)cc1 7.5%
Nc1ccc(NS(=O)(=O)c2ccccc2)cc1 1.69%
COc1ccc(C2CC(=O)Nc3cc(OC)c(OC)cc32)cc1Br (stereo not given) -5.69%
COc1ccc(S(=O)(=O)Nc2c(F)cccc2F)cc1 -2.92%
COc1ccccc1-c1sc2cc3c(cc2c1-c1ccc(OCCN2CCCCC2)cc1)OCO3 35.6%
COc1cc2c(cc1OC)C(c1ccc(Br)cc1)CC(=O)N2 (stereo not given) 3.41%
Nc1cccc(S(=O)(=O)Nc2ccccc2)c1 16.8%
O=C(c1ccccc1)c1cc([N+](=O)[O-])ccc1N1CCOCC1 2.35%
COc1ccc(C)cc1S(=O)(=O)Nc1cccc(C)c1 1.97%
COCCNC(=O)/C(C#N)=C/c1c(F)cccc1Cl 14.6%
COCCNC(=O)/C(C#N)=C/c1cccc(/C=C(\C#N)C(=O)NCCOC)c1 35.2%
COc1cc(NC(=O)c2cc(S(=O)(=O)N3CCCCC3)ccc2N2CCOCC2)cc(OC)c1 7.5%
Nc1cc(S(=O)(=O)Nc2ccc(Br)cc2)ccc1Cl -7.23%
Cc1ccc(C(=O)c2cc([N+](=O)[O-])ccc2N2CCOCC2)cc1C 12.6%
Cc1ccc(S(=O)(=O)Nc2ccc(N(C)C)cc2)cc1 -2.63%
O=C(Nc1ccc(OC(F)F)cc1)c1cc(S(=O)(=O)N2CCCCC2)ccc1N1CCOCC1 8.79%
CCOc1ccc(C(=O)c2cc([N+](=O)[O-])ccc2N2CCOCC2)cc1 10.1%
COc1cccc(C2CC(=O)Nc3cc(OC)c(OC)cc32)c1 (stereo not given) -6.66%
COc1ccc(-c2sc3ccccc3c2-c2ccc(OCCN3CCOCC3)cc2)cc1 4.56%
O=C(Oc1ccc(F)cc1C(=O)/C=C/c1cccs1)c1cccc([N+](=O)[O-])c1 -28.2%
Cc1ccc(NS(=O)(=O)c2ccc(-c3cnc(C4CC4)o3)cc2)c(C)c1 12.3%
CCCCN1C(=O)C(=O)c2cc(Cl)ccc21 7.15%
Cc1ccc(C)c(NC(=O)c2cc(S(=O)(=O)N3CCCCC3)ccc2N2CCOCC2)c1 4.56%
Cc1ccc(C(=O)c2cc([N+](=O)[O-])ccc2N2CCOCC2)c(C)c1 27%
CCCCNC(=O)/C(C#N)=C/c1ccc(C(=O)OC)cc1 6.29%
CCOc1cccc(C2CC(=O)Nc3cc(OC)c(OC)cc32)c1 (stereo not given) 10.7%
COC(=O)[C@@H]1[C@@H](C#N)C2(c3ccccc3-c3ccccc32)N(c2ccc(Cl)cc2)N1C#N 10.6% [at 6.6 µM]
CCOc1ccc(S(=O)(=O)Nc2cc(OC)ccc2OC)cc1 -4.93% [at 0.74 µM]
CC(C)Oc1ccccc1C1CC(=O)Nc2cc3c(cc21)OCO3 (stereo not given) 8.88%
COc1ccc(C2=Nn3c(nnc3-c3ccc(OC)cc3)SC2)cc1 4.28%
CCOCCCNC(=O)/C(C#N)=C/c1cc(Br)c(O)c(Br)c1 -4.08%
CCCOc1ccccc1C1CC(=O)Nc2cc3c(cc21)OCO3 (stereo not given) 20.1%
O=C(Nc1ccccc1Cl)c1cc(S(=O)(=O)N2CCCCC2)ccc1N1CCOCC1 -7.81% [at 0.25 µM]
